# Laboratory results from the supplement of paper PMC8728848.
# About 410 targets per protein were measured; listed, in parts, are those with the strongest signals and a random draw of the rest.
# B1: PfulAvr4 (Pseudocercospora fuligena) (protein)
# chain: HHHHHHDYKDDDDKTYVQDKTPAFVCPAADIKTTKCLGPKDCLYPSPKTCNGYIQCSPADDSYLTGIIHEMPCPSGLLWNDNKKWCDWPENTTCGLVKSAGATEVDATKQGPTPGKYHG
# Tests used:
# Test in all cases: glycan array binding signal (z-score within array); higher = stronger binding
# Details in all cases: glycan notation: IUPAC condensed, linker removed
# [1] = biological target: Fuc(a1-2)Gal(b1-3)GalNAc(b1-3)Gal
# Outline: (§1)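 Negative Z-scores can be read as non-binding. The Z-score is calculated within each array and then averaged across arrays of one protein sequence at different concentrations or buffers and across linkers. Arrays, 3228 in all, were curated from the Consortium for Functional Glycomics database and kept only where the protein sequence was available.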
# [2] = biological target: Fuc(a1-2)Gal(b1-3)[Fuc(a1-4)]GlcNAc(b1-2)Man(a1-3)[Fuc(a1-2)Gal(b1-3)[Fuc(a1-4)]GlcNAc(b1-2)Man(a1-3)]Man(b1-4)GlcNAc(b1-4)GlcNAc
# Outline: as §1
# [3] = biological target: Fuc(a1-2)Gal(b1-3)[Fuc(a1-4)]GlcNAc(b1-3)[Gal(b1-4)GlcNAc(b1-6)]Gal(b1-4)Glc
# Outline: as §1
# [4] = biological target: Fuc(a1-2)Gal(b1-4)GlcNAc(b1-3)[Fuc(a1-3)[Gal(b1-4)]GlcNAc(b1-6)]Gal(b1-4)Glc
# Outline: as §1
# [5] = biological target: Fuc(a1-2)Gal(b1-4)[Fuc(a1-3)]GlcNAc
# Outline: as §1
# [6] = biological target: Fuc(a1-2)Gal(b1-4)[Fuc(a1-3)]GlcNAc(b1-2)[Fuc(a1-2)Gal(b1-4)[Fuc(a1-3)]GlcNAc(b1-4)]Man(a1-3)[Fuc(a1-2)Gal(b1-4)[Fuc(a1-3)]GlcNAc(b1-2)Man(a1-6)]Man(b1-4)GlcNAc(b1-4)GlcNAc
# Outline: as §1
# [7] = biological target: Fuc(a1-2)[Gal(a1-3)]Gal(b1-3)GlcNAc(b1-2)Man(a1-3)[Fuc(a1-2)[Gal(a1-3)]Gal(b1-3)GlcNAc(b1-2)Man(a1-6)]Man(b1-4)GlcNAc(b1-4)GlcNAc
# Outline: as §1
# [8] = biological target: Fuc(a1-2)[Gal(a1-3)]Gal(b1-4)GlcNAc(b1-6)GalNAc
# Outline: as §1
# [9] = biological target: Fuc(a1-2)[GalNAc(a1-3)]Gal
# Outline: as §1
# [10] = biological target: Fuc(a1-2)[GalNAc(a1-3)]Gal(b1-3)GalNAc(a1-3)[Fuc(a1-2)]Gal(b1-4)GlcNAc
# Outline: as §1
# [11] = biological target: Fuc(a1-2)[GalNAc(a1-3)]Gal(b1-3)GlcNAc(b1-3)GalNAc
# Outline: as §1
# [12] = biological target: Fuc(a1-2)[GalNAc(a1-3)]Gal(b1-4)GlcNAc
# Outline: as §1
# [13] = biological target: Fuc(a1-2)[GalNAc(a1-3)]Gal(b1-4)GlcNAc(b1-3)[Fuc(a1-2)[GalNAc(a1-3)]Gal(b1-4)GlcNAc(b1-6)]GalNAc
# Outline: as §1
# [14] = biological target: Fuc(a1-2)[GalNAc(a1-3)]Gal(b1-4)GlcNAc(b1-6)GalNAc
# Outline: as §1
# [15] = biological target: Fuc(a1-2)[GalNAc(a1-4)]Gal(b1-4)GlcNAc
# Outline: as §1
# Gal(a1-3)Gal(b1-4)GlcNAc = biological target: Gal(a1-3)Gal(b1-4)GlcNAc
# Outline: as §1
# Gal(b1-2)Gal = biological target: Gal(b1-2)Gal
# Outline: as §1
# [16] = biological target: Gal(b1-3)GalNAc(b1-3)Gal(a1-4)Gal(b1-4)Glc
# Outline: as §1
# [17] = biological target: Gal(b1-3)GlcNAc(b1-2)Man(a1-3)[GlcNAc(b1-4)][Gal(b1-3)GlcNAc(b1-2)Man(a1-6)]Man(b1-4)GlcNAc(b1-4)GlcNAc
# Outline: as §1
# [18] = biological target: Gal(b1-3)GlcNAc(b1-3)GalNAc
# Outline: as §1
# [19] = biological target: Gal(b1-3)[Fuc(a1-4)]GlcNAc(b1-2)Man(a1-3)[Gal(b1-3)[Fuc(a1-4)]GlcNAc(b1-2)Man(a1-6)]Man(b1-4)GlcNAc(b1-4)[Fuc(a1-6)]GlcNAc
# Outline: as §1
# [20] = biological target: Gal(b1-3)[Neu5Ac(a2-6)]GalNAc
# Outline: as §1
# [21] = biological target: Gal(b1-4)GalNAc(b1-3)[Fuc(a1-2)]Gal(b1-4)GlcNAc
# Outline: as §1
# [22] = biological target: Gal(b1-4)GlcNAc(b1-2)Man(a1-3)[Man(a1-6)]Man(b1-4)GlcNAc(b1-4)GlcNAc
# Outline: as §1
# [23] = biological target: Gal(b1-4)GlcNAc(b1-2)Man(a1-6)[GlcNAc(b1-2)Man(a1-3)]Man(b1-4)GlcNAc(b1-4)GlcNAc
# Outline: as §1
# [24] = biological target: Gal(b1-4)GlcNAc(b1-3)Gal(b1-3)GlcNAc
# Outline: as §1
# [25] = biological target: Gal(b1-4)GlcNAc(b1-3)Gal(b1-4)GlcNAc(b1-2)[Gal(b1-4)GlcNAc(b1-3)Gal(b1-4)GlcNAc(b1-6)]Man(a1-6)[Gal(b1-4)GlcNAc(b1-3)Gal(b1-4)GlcNAc(b1-2)Man(a1-3)]Man(b1-4)GlcNAc(b1-4)GlcNAc
# Outline: as §1
# [26] = biological target: Gal(b1-4)GlcNAc(b1-3)Gal(b1-4)GlcNAc(b1-2)[Gal(b1-4)GlcNAc(b1-3)Gal(b1-4)GlcNAc(b1-6)]Man(a1-6)[Gal(b1-4)GlcNAc(b1-3)Gal(b1-4)GlcNAc(b1-2)Man(a1-3)]Man(b1-4)GlcNAc(b1-4)[Fuc(a1-6)]GlcNAc
# Outline: as §1
# [27] = biological target: Gal(b1-4)GlcNAc(b1-3)Gal(b1-4)GlcNAc(b1-3)Gal(b1-4)GlcNAc(b1-3)Gal(b1-4)GlcNAc(b1-3)Gal(b1-4)GlcNAc(b1-2)Man(a1-3)[Gal(b1-4)GlcNAc(b1-3)Gal(b1-4)GlcNAc(b1-3)Gal(b1-4)GlcNAc(b1-3)Gal(b1-4)GlcNAc(b1-3)Gal(b1-4)GlcNAc(b1-2)Man(a1-6)]Man(b1-4)GlcNAc(b1-4)[Fuc(a1-6)]GlcNAc
# Outline: as §1
binder,measurement,setting,value
B1,glycan array binding signal (z-score),[1],-0.098
same,glycan array binding signal (z-score),[2],1.42
same,glycan array binding signal (z-score),[3],-0.112
same,glycan array binding signal (z-score),[4],-0.102
same,glycan array binding signal (z-score),[5],-0.091
same,glycan array binding signal (z-score),[6],0.683
same,glycan array binding signal (z-score),[7],-0.05
same,glycan array binding signal (z-score),[8],-0.112
same,glycan array binding signal (z-score),[9],-0.132
same,glycan array binding signal (z-score),[10],1.31
same,glycan array binding signal (z-score),[11],-0.06
same,glycan array binding signal (z-score),[12],-0.151
same,glycan array binding signal (z-score),[13],-0.133
same,glycan array binding signal (z-score),[14],-0.129
same,glycan array binding signal (z-score),[15],-0.135
same,glycan array binding signal (z-score),Gal(a1-3)Gal(b1-4)GlcNAc,-0.07
same,glycan array binding signal (z-score),Gal(b1-2)Gal,-0.01
same,glycan array binding signal (z-score),[16],-0.044
same,glycan array binding signal (z-score),[17],0.682
same,glycan array binding signal (z-score),[18],-0.105
same,glycan array binding signal (z-score),[19],0.612
same,glycan array binding signal (z-score),[20],0.215
same,glycan array binding signal (z-score),[21],-0.141
same,glycan array binding signal (z-score),[22],1.71
same,glycan array binding signal (z-score),[23],-0.136
same,glycan array binding signal (z-score),[24],-0.04
same,glycan array binding signal (z-score),[25],1.38
same,glycan array binding signal (z-score),[26],-0.13
same,glycan array binding signal (z-score),[27],0.048
